Only some compounds are listed: those with a hit (about 19% of all), similar ones and a draw of the others.
Marburg entry inh – qHTS for inhibitors of binding or entry into cells for Marburg Virus; Potency, µM (highest dose often 37.8 µM), without a hit: top-dose activity change, negative = inhibition, actives largely listed as inhibitors; AID 540276, 2011; 300,000 tested, 1.8% active; Marburg virus pseudotyped entry inhibition, cell reporter; calls by dose curve; tested in HEK293 cells; note: potency is the fitted concentration of half-maximal effect; % is set by controls: 0 for no effect and ±100 for the full control effect
Pf growth 48h – Primary qHTS for delayed death inhibitors of the malarial parasite plastid, 48 hour incubation; P. falciparum luciferase growth in erythrocytes, 48 h; 310,000 tested, 5.9% active; Potency, µM (titrated, usually from 28.7 µM), without a hit: top-dose activity change, negative = inhibition, actives largely listed as inhibitors; note: potency is the fitted concentration of half-maximal effect; % is set by controls: 0 for no effect and ±100 for the full control effect
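First compound was added to culture medium, then infected red cells at 0.1% parasitemia and 2% hematocrit (final). After incubation at 37 C under 5% CO2, luciferase detection reagent was dispensed and light output recorded.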
Pf growth 96h – Primary qHTS for delayed death inhibitors of the malarial parasite plastid, 96 hour incubation | P. falciparum luciferase reporter growth, 96 h | Potency, µM (top dose mostly 28.7 µM), inactives show at the highest dose activity change, negative = inhibition, most hits filed as inhibitors | 320,000 tested, 6.9% active | AID 504834, 2011; note: potency is the fitted concentration of half-maximal effect; % is set by controls: 0 for no effect and ±100 for the full control effect
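Infected RBCs, 2% Hct / 0.05% parasitemia final; luciferase-reporter P. falciparum; cpd 96 h, 37 C, 5% CO2; luciferase detection reagent; luminescence.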
Cycloheximide cs – Cycloheximide Counterscreen for Small Molecule Inhibitors of Shiga Toxin; AID 2314, 2010; 300,000 tested, 12% active; cell reporter, cycloheximide protein synthesis inhibition counterscreen; max response, %; in the data active = max response mostly above about 13%, no sharp cut-off; inactive = mostly below about 14%; note: read at 38.3 µM for the half of the compounds with a filed dose; 0% is about no effect
Shiga toxin inh – A qHTS for Small Molecule Inhibitors of Shiga Toxin; inhibition, % at 38.7 µM; Vero cells, Shiga toxin protein synthesis inhibition reporter; 290,000 tested, 9.2% active; in the data active = inhibition mostly above about 28%, no sharp cut-off; inactive = mostly below about 43%; note: 0% is about no effect
Lassa entry inh – qHTS for Inhibitors of binding or entry into cells for Lassa Virus; Lassa virus pseudotype entry inhibition, cell reporter; AID 540256, 2011; 300,000 tested, 1.2% active; Potency, µM (series often up to 37.9 µM), without a hit: top-dose activity change, negative = inhibition, hits mostly inhibitors; calls by dose curve; tested in HEK293 cells; note: potency is the fitted concentration of half-maximal effect; % is set by controls: 0 for no effect and ±100 for the full control effect; nearly all actives have a fitted effect of over 50% in size
The depositor's hits bear a star; ? = inconclusive; · = no result given; [ ] = another dose, or the depositor's remark. Unless noted, calls come from the whole dose curve; as a rule, active = well fitted inhibition curve with a large enough effect; inconclusive = small, poorly fitted or top-dose-only effect, or another doubt; inactive = no such curve, though single readings can be large or run the other way.

SMILES	Marburg entry inh	Pf growth 48h	Pf growth 96h	Cycloheximide cs	Shiga toxin inh	Lassa entry inh
N#Cc1ccccc1S(=O)(=O)N1CCN(C(=O)C2CC(=O)N(c3ccc4c(c3)OCCO4)C2)CC1 (stereo unspecified)	1%	·	·	·	·	2%
Cc1cc(/C=N/Nc2ncnc(N)c2[N+](=O)[O-])c(C)n1-c1ccccc1	?	27%	0%	4	-2	1.1µM*
c1ccc2oc(C3=NNC(=NC4CC4)SC3)cc2c1	1.8µM*	-64%	?	41*	67	7.3µM*
Cc1ccc(/C=C/C(=O)NC2=NCCS2)cc1	3.2µM*	75%	?	70*	92*	1.6µM*
COc1ccc(NC(=O)CN2CCCCC2)cc1S(=O)(=O)N1CCCCC1	-19%	·	·	·	·	?
COc1cc(/C=C2\SC(=Nc3ccccc3)N(CCc3c[nH]c4ccccc34)C2=O)ccc1OC(C)C(=O)O (stereo unspecified)	-1%	10µM*	5.2µM*	4	-9	0%
CC(C(=O)Nc1ccccc1Cl)N(c1ccccc1)S(C)(=O)=O (stereo unspecified)	5%[46.1 µM]	8%	-11%	2	28	-9%
O=C(Nc1ccc(N2CCCCC2)cc1)c1ccc(F)cc1	11µM*	-7%	-19%	52*	77*	?
CCOc1cc(/C=C2/SC(=S)N(CC3CCCO3)C2=O)ccc1O (stereo unspecified)	7%	?	-7%	16	44	9%
COc1ccc(CNC(=O)c2nccnc2CO)cc1	?	19%	8.3µM*	2	-5	6%[46.1 µM]
CC(NC(=O)NNC(N)=S)(C(F)(F)F)C(F)(F)F	-12%	3%	-16%	-3	8	-1%
COc1cc(-c2nc3ccccc3s2)ccc1O	1%	123%	·	45*	80*	?
Cc1ccc(OCC(=O)c2ccc(Cl)s2)c([N+](=O)[O-])n1	-2%[46.1 µM]	257%	11%	27	43	-8%
O=c1c(NCCc2ccccc2)c(-c2ccccc2)c1=O	-12%[46.1 µM]	2.1µM*	-16%	6	25	11%[46.1 µM]
CN(C)CCNc1nc2sc3c(c2c(=O)n1-c1ccccc1)CCCCC3	?	-18%	-27%	-3	-16	-6%
O=C(Nc1ccccc1)c1ccc(F)c(S(=O)(=O)N2CCOCC2)c1	2%	?	?	14	25	-21%
CS(=O)(=O)N(Cc1ccc(C(=O)NN=C2CCCCCC2)cc1)c1ccccc1	?	8%	-4%	-3	-5	?
Cc1ccc(-c2nnc(NC(=O)c3c(F)cccc3Cl)s2)cc1	·	37%	139%	-3	10	·
O=c1[nH][nH]c(=S)n1C1CCCCC1	-1%[14.2 µM]	?	17%	-1	-14	-12%
ON(CCc1ccncc1)Cc1ccccc1	-30%[46.1 µM]	·	·	·	·	7%[46.1 µM]
O=C(N/N=C/c1ccccn1)c1cccc(NC(=O)c2ccccc2Cl)c1	·	?	30%	11*	34*	·
CCOC(=O)N1CCc2c(sc3c2C(=O)NC(c2cc(OC)c(O)c(OC)c2)N3)C1 (stereo unspecified)	·	·	·	·	·	-21%[46.1 µM]
CS(=O)(=O)c1ccc(Cl)c(NC(=O)CSc2nnc(C3CC3)n2C2CC2)c1	·	7%	-15%	·	·	·
COc1ccccc1N1CCN(C(=O)CCC(=O)O)CC1	4%[46.1 µM]	2%	1%	-4	29	2%
COC(=O)c1ccc(COc2ccc(Cl)cc2)o1	·	32%	-8%	20*	75*	·
SMILES	Marburg entry inh	Pf growth 48h	Pf growth 96h	Cycloheximide cs	Shiga toxin inh	Lassa entry inh
Cc1cc(C(=O)NCc2cc(C(=O)O)co2)co1	11%	6%	10%	-2	-5	-14%
Cc1nnc(NC(=O)c2ccc(Br)cc2)s1	?	·	-9%	28	4	3%
O=C1CN(C(=O)COC(=O)c2ccccc2NC(=O)c2ccco2)c2ccccc2N1	?	-10%	13µM*	-1	-7	-12%
O=[N+]([O-])c1cc(-c2ncccn2)cs1	3%	0%	-1%	1	1	15%[46.1 µM]
CCSc1ncc(/C=N/Nc2ccccc2)n1C	-2%	5.2µM*	2.6µM*	29*	55*	-30%
O=C(Nc1cccc2ncccc12)c1cc([N+](=O)[O-])ccc1Cl	7%[46.1 µM]	5%[0.00184 µM]	12µM*	-5	11	1%[46.1 µM]
COc1cccc(-n2nc(-c3ccnn3-c3ccccc3)c(=O)n(C)c2=O)c1	?	·	12µM*	3	-16	2%
COc1ccc(-c2nnc(SCC(=O)Nc3ccc(C)cc3)n2C)cc1	-6%	-12%	5.2µM*	-3	-15	1%
COc1ccc(NC(=O)CSc2ccc(C)cc2)cc1	-8%[46.1 µM]	227%	-22%	33*	81*	23%
COc1ccc(N2CC(C(=O)Nc3nc4ccc(S(C)(=O)=O)cc4s3)CC2=O)cc1 (stereo unspecified)	?	-18%	-7%	3	9	24%[46.1 µM]
N#Cc1cnc(SCCc2ccccc2)nc1N	-9%	72%	19%	24*	39*	-39%
CCC(=O)Nc1ccc(/C(C)=N/NC(=O)c2c(Br)c(C)nn2C)cc1	-14%	5%	?	-2	15	?
Cc1nc(NCCc2ccccc2)sc1C(=O)O	-13%[46.1 µM]	137%	111%	21	41*	·
O=C1C(Cl)=C(NC2CCCCC2)C(=O)N1c1ccc(Cl)cc1	27%	?	9.3µM*	25*	53*	2%
O=C(Nc1ccccc1C(=O)N1CCOCC1)c1cccnc1	-19%	17%	·	5	0	?
COc1ccc(NS(=O)(=O)/C=C/c2ccc(OC)c(OC)c2)cc1	-1%[46.1 µM]	29%	13%	22	22	-1%
N#CCC(CNc1ncc(C(F)(F)F)cc1Cl)OC(=O)c1ccc(Cl)cc1Cl (stereo unspecified)	-6%	2.9µM*	2.3µM*	8	10	0%
Cc1ccc(Sc2nc(-c3ccccc3)nnc2C(F)(F)F)cc1	?	13µM*	0%	-3	-9	-15%
COc1ccccc1NC(=S)N(CCc1nc2cc(C)c(C)cc2[nH]1)Cc1cccnc1	?	10µM*	?	-2	16	-1%

Screening results (PubChem)
